Source: PubChem BioAssay (several laboratories)
Shown are actives, neighbours in structure and some others; about 3.9% of the full set was active somewhere.
C8 TRAIL sens = viability loss with TRAIL in NB7+C8 cells, primary screen, TRAIL sensitizer project, cell-based, ATPlite luminescence | inhibition (viability loss, TRAIL sensitization), % at 10 µM | actives 1% (n = 360,000);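 active = compounds causing at least 50% loss of cell viability in the single-dose screen, relative to plate controls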
HSP90 refold inh = HSP90 inhibitors, primary screen, cell lysate, luminescence. Heat shock protein HSP 90 (rabbit reticulocyte lysate; luciferase refolding). Rabbit reticulocyte lysate, luciferase refolding luminescence, 3 h. inhibition, % at 5.6 µM. actives 0.91% (n = 290,000);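 active = inhibition above the screen-wide mean plus 3 SD, computed separately per campaign, cut at about 16% in these data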;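 note: 0% = DMSO wells and 100% = 60 µM geldanamycin wells; inhibitors lower the luminescence because luciferase stays unfolded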
TWEAK-Fn14 inh = inhibitors of TWEAK-Fn14 signaling, primary screen, luciferase reporter cells, uHTS. AID 1159606, 2016. inhibition, % at 10 µM. actives 2% (n = 360,000). TWEAK-stimulated Fn14 reporter cells, luciferase luminescence, 8 h; in the data active = inhibition above about 50%
TROY NFkB inh = inhibitors of TROY-driven NF-kB signaling, primary screen, Q293 LMP1-TROYcd cells, NF-kB luciferase, uHTS. AID 1347056, 2019. inhibition, % at 10 µM. actives 0.98% (n = 360,000). Q293 LMP1-TROYcd NF-kB luciferase reporter, 4 h;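 active = compounds whose plate-normalised and pattern-corrected inhibition of the luciferase reporter signal at the single screening dose is 50% or more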
aSyn UTR inh = MLPCN primary screen, SNCA 5' untranslated region | alpha-synuclein 5'UTR reporter, inhibitor activity | inhibition, % (tested at 7.5 µM) | actives 0.82% (n = 300,000) | AID 1813, 2009; in the data active = inhibition above about 60%; inconclusive = no clear call, values can overlap the other calls;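 note: H4 neuroglioblastoma cells stably carrying SNCA 5'UTR luciferase fusion; 0% = DMSO wells and 100% = positive control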
HIF-2a inh = HIF-2a reporter inhibitors, primary screen, luminescence, 786-0 RCC cells | actives 0.72% (n = 360,000) | inhibition, % at 18.8 µM | 786-0 RCC cells HIF-2a reporter, luciferase luminescence, overnight;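 active = inhibition of the luminescence signal of 40% or more relative to plate controls, in a single-dose primary screen at 18.75 µM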
* hit, by the source's call; ? = inconclusive; / = no result shown; ! = not confirmed by another sample.

SMILES | C8 TRAIL sens | HSP90 refold inh | TWEAK-Fn14 inh | TROY NFkB inh | aSyn UTR inh | HIF-2a inh
CCc1nnc(NS(=O)(=O)c2ccc(NC(=O)c3ccc([N+](=O)[O-])s3)cc2)s1 | 4 | / | -11 | 8 | / | 14
O=C(CSc1nc2[nH]ncc2c(=O)[nH]1)Nc1cc(C(F)(F)F)ccc1Cl | -1 | / | -9 | -1 | / | 5
COc1ccccc1C(CNc1ccc(S(=O)(=O)N2CCCC2)cc1[N+](=O)[O-])N(C)C (configuration not stated) | 65* | 1 | 9 | -14 | 19 | 26
CC(C)NC(=O)Nc1ccc2c(c1)C(=O)N([C@H](C)CO)C[C@H](C)[C@@H](CN(C)Cc1ccc3c(c1)OCO3)OCCCC[C@@H](C)O2 | -1 | / | 2 | -6 | / | 8
Brc1ccc(OCc2ccccc2)c(CNCc2ccncc2)c1 | 15 | -1 | 27 | 52* | 9 | 3
COc1ccc(-c2cc(CNC(=O)CCl)on2)cc1 | -3 | -2 | 76* | / | -50 | 1
O=C1CC(c2ccccc2)=NN1c1ccccc1 | -7 | / | -18 | 52* | / | -21
Cc1ccc(N2CCN(C(CCc3ccccc3)C(=O)Nc3c(C)cccc3C)CC2)cc1 (configuration not stated) | 16 | / | / | / | / | -3
Cc1ccc(C(C)C)c(OCC(=O)Nc2sc3c(c2C#N)CC(C)(C)NC3(C)C)c1 | 13 | 2 | 50* | 47 | 22 | 12
Cc1c(NC(=O)c2cc(S(=O)(=O)N3CCCCC3)ccc2Cl)c(=O)n(-c2ccccc2)n1C | -12 | / | 2 | -2 | / | 8
CN1CCN([C@H]2CS(=O)(=O)N[C@@H]2COCc2ccccc2)CC1 | 9 | / | -3 | -6 | / | -1
O=C(c1nn2c(C(F)(F)F)cc(-c3cccs3)nc2c1Cl)N1CCCc2ccccc21 | 15 | 2 | 54* | 25 | 78* | -29
CCN(CC)CCN1CCN(c2cncc(-c3ccc4ccccc4c3)n2)CC1 | 29 | / | -28 | -12 | / | -21
COc1ccc(OC)c(NC(=O)c2cc(-c3cc(Cl)ccc3O)n[nH]2)c1 | 51* | -1 | 55* | 51* | -17 | -20
COc1cccc(S(=O)(=O)NC2CCN(C#N)C2)c1 (configuration not stated) | -15 | / | 7 | -7 | / | -1
CC(C)Cn1c(N)c(S(=O)(=O)c2cccs2)c2nc3ccccc3nc21 | 2 | 0 | 41 | 67* | 15 | 20
CCCCC[C@H](O)/C=C/[C@@H]1[C@@H](C/C=C\CCCC(=O)OC)[C@@H](O)C[C@H]1O | -10 | 0 | -22 | 9 | ? | 12
CCCCCCCCN1C(=O)[C@H](CC(=O)NCC2CCCCC2)C[C@@]2(C(=O)OC)CCCCC=C12 | 9 | / | -7 | -15 | / | -18
Cc1ccc(S(=O)(=O)N2[C@@H](c3ccc(C(C)(C)C)cc3)C(C(=O)O)=CC[C@H]2c2ccc(C(C)C)cc2)cc1 | -3 | / | 94* | 87* | / | 16
O=C(CSc1nccc(=O)[nH]1)Nc1cccc2ccccc12 | 10 | 0 | 50* | -12 | -1 | 9
CCc1nc2ccc(C(=O)N3CCN(C(=O)c4ccco4)CC3)cn2c1N(CC)Cc1cccc(Br)c1 | -4 | / | -1 | -4 | / | 11
CCOC(=O)c1cc2c(=O)n3cccc(C)c3nc2n(CC2CCCO2)c1=NC(C)=O (configuration not stated) | 2 | 1 | 92*! | -20 | 10 | 8
CCCCc1ccc(-c2ccc(Br)cc2O)nc1 | 22 | 2 | 27 | 0 | -6 | -206
O=C(O)CCC(=O)Nc1ccc(N=Nc2ccccc2)cc1 | -2 | -2 | -18 | -18 | 12 | 5
CC(C)(CC(=O)N1CCN(c2ccc(Cl)cc2)CC1)CC1=NS(=O)(=O)c2ccccc2N1 | 5 | 0 | 54* | 39 | 10 | 7
SMILES | C8 TRAIL sens | HSP90 refold inh | TWEAK-Fn14 inh | TROY NFkB inh | aSyn UTR inh | HIF-2a inh
CC(=O)C(C(C)=O)c1c(Cl)c(O)c(O)c2c(C(=O)c3ccccc3)coc12 | 0 | 0 | 76* | 41 | -4 | 16
CN(CCc1ccccc1)C(=O)c1[nH]c(C(F)(F)F)nc1-c1ccccc1 | -8 | / | 5 | 2 | / | -2
CC(=O)c1ccc(NC(=O)CN2C(=O)COc3ccc(S(=O)(=O)N4CCCC4)cc32)cc1 | 1 | -3 | -3 | 5 | -6 | 7
O=c1[nH]c(CSc2ccccn2)nc2c1oc1ccccc12 | 30 | 7 | 65* | 46 | 31 | -56
CC(C)CC(=O)Nc1ccc(C(=O)NNC(=S)NC(=O)C2CCCCC2)cc1 | -14 | -1 | -24 | -20 | 67* | 10
CCN(CC(=O)Nc1cccc(OC)c1)C(=O)C1CC(=O)N(Cc2ccccc2Cl)C1 (configuration not stated) | -11 | / | 9 | -3 | / | 8
N#CCc1ccccc1C(=O)OCC(=O)N(Cc1ccccc1)Cc1ccccc1 | 0 | / | 6 | 5 | / | 2
Cc1cc(C)c(C)c(S(=O)(=O)N2CCN(Cc3nc4ccccc4[nH]3)CC2)c1C | -7 | 1 | 7 | 9 | 6 | 11
CC1(C(=O)NS(=O)(=O)C2CC2)CCCN(C(=O)Cc2ccc3ccccc3c2)C1 (configuration not stated) | -3 | / | -12 | -9 | / | 3
O=S(=O)(c1ccccc1)N1CC2CC(Br)C(Br)CC21 (configuration not stated) | -7 | / | -18 | -8 | / | -18
CC(=O)/C(C(=N)N1CCN(c2cccc(Cl)c2)CC1)=C(\C)O | 13 | -2 | 75* | 57* | 6 | -3
O=C(CCCN1C(=O)/C(=C/c2ccccc2Cl)SC1=S)NNC(=O)c1ccc(Cl)cc1Cl | 15 | 3 | 17 | 37 | 71* | 73*
CCO[C@H]1OC(C(N)=O)=C[C@@H](C(C)(C)C)[C@@H]1CCCO | 11 | / | 54* | -19 | -3 | 14
CN(CC(=O)NCCc1ccc(S(N)(=O)=O)cc1)CC(=O)Nc1ccccc1C(F)(F)F | -4 | / | -15 | -13 | / | -3
Cc1ccc(S(=O)(=O)N2C[C@@H]3CCCC[C@@H]3[C@@H](C)[C@H]2c2cn(Cc3ccccc3)c3ccccc23)cc1 | 10 | / | 61* | 42 | / | -18
CC1=C(C(=O)Nc2cc(C(=O)N3CCN(c4ccc(Cl)cc4)CC3)ccc2C)SCCO1 | 2 | / | 11 | 26 | / | 6
CC(=O)Nc1cccc(Nc2cnccn2)c1 | 9 | / | -9 | -4 | / | -34
Oc1cccc(/C=N/Nc2cccc3cccnc23)c1 | 54* | -2 | 37 | 0 | -142 | -79
N=c1c(C(=O)NCCc2ccccc2)cc2c(=O)n3ccccc3nc2n1Cc1ccco1 | 22 | -3 | 75* | 29 | -37 | -97
